{"source": "PubChem BioAssay (NCI)", "key": {"[1]": {"assay": "NCI Yeast Anticancer Drug Screen. Data for the rad52 strain (AID 147);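 further: 0% = growth of vehicle-treated control cultures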", "conditions": "S. cerevisiae rad52 mutant growth inhibition, hits give high values", "procedure,_shortened": "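Here a repair-compromised yeast strain receives each compound; its growth is then quantified and normalised to vehicle-only controls.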"}, "[2]": {"assay": "NCI Yeast Anticancer Drug Screen. Data for the wt1 strain (AID 149);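 further: 0% = growth of vehicle-treated wt1 cultures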", "conditions": "S. cerevisiae wt1 strain (SPY 50644) growth inhibition, hits give high values", "procedure,_shortened": "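Using yeast strain wt1, compound-induced growth inhibition was determined against vehicle-treated cultures.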"}, "[3]": {"assay": "NCI Yeast Anticancer Drug Screen. Data for the rad50EPP+ strain (AID 151);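 further: 0% = growth of vehicle-treated control cultures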", "conditions": "S. cerevisiae rad50 mutant strain, hits give high values", "procedure,_shortened": "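Read-out is yeast growth inhibition relative to vehicle; cells used were the rad50EPP+ strain.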"}, "[4]": {"assay": "NCI Yeast Anticancer Drug Screen. Data for the rad50 strain (AID 155);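 further: 0% = growth of vehicle-only cultures of the same strain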", "conditions": "S. cerevisiae rad50 strain growth inhibition, hits give high values", "procedure,_shortened": "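Relative growth inhibition (compound vs vehicle) was measured in yeast with a defined repair-gene alteration.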"}, "[5]": {"assay": "NCI Yeast Anticancer Drug Screen. Data for the mec2-1 strain (AID 157)", "conditions": "S. cerevisiae mec2-1 strain, hits give high values", "procedure,_shortened": "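Using mec2-1 yeast: add compound, measure growth, express inhibition versus vehicle-treated cultures.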"}, "[6]": {"assay": "NCI Yeast Anticancer Drug Screen. Data for the rad14 strain (AID 159);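 further: 0% = growth of vehicle-treated control cultures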", "conditions": "S. cerevisiae rad14 strain growth inhibition, hits give high values", "procedure,_shortened": "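Screen for anticancer potential: a yeast strain altered in DNA damage repair is grown with compound, and reduced growth is quantified against vehicle controls.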"}, "[7]": {"assay": "NCI Yeast Anticancer Drug Screen. Data for the sgs1 mgt1 strain (AID 161);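 further: 0% = growth of cultures given vehicle only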", "conditions": "S. cerevisiae sgs1 mgt1 strain, hits give high values", "procedure,_shortened": "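Percent growth inhibition was derived by comparing compound-exposed mutant yeast with vehicle-exposed cultures. The strain carries alterations in DNA damage repair.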"}, "[8]": {"assay": "NCI Yeast Anticancer Drug Screen. Data for the CLN2oe strain (AID 163);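 further: 0% = growth of vehicle-only control cultures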", "conditions": "S. cerevisiae CLN2oe strain, hits give high values", "procedure,_shortened": "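Whole-cell yeast growth assay. A strain engineered for altered cell-cycle control received compound, and inhibition relative to vehicle-treated cultures was recorded.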"}, "[9]": {"assay": "NCI Yeast Anticancer Drug Screen. Data for the bub3 strain (AID 167)", "conditions": "S. cerevisiae bub3 mutant strain, hits give high values", "procedure,_shortened": "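Screening used yeast with an engineered genetic alteration affecting cell cycle control. Compound-exposed cultures were compared with vehicle cultures, and reduced growth was taken as inhibition.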"}, "[10]": {"assay": "NCI Yeast Anticancer Drug Screen. Data for the wt2 strain (AID 169);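 further: 0% = growth of vehicle-treated yeast cultures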", "conditions": "S. cerevisiae wt2 strain growth inhibition, hits give high values", "procedure,_shortened": "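Treated yeast vs. vehicle-treated yeast: growth inhibition determined.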"}, "[11]": {"assay": "NCI Yeast Anticancer Drug Screen. Data for the mlh1 strain (AID 171);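 further: 0% = growth of vehicle-treated control cultures of the same strain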", "conditions": "S. cerevisiae mlh1 strain growth inhibition, hits give high values", "procedure,_shortened": "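A yeast strain with a defined genetic lesion serves as the test organism. Cultures receive compound or vehicle, and growth is measured.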"}, "[12]": {"assay": "NCI Yeast Anticancer Drug Screen. Data for the sgs1 strain (AID 173);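 further: 0% = growth of vehicle-only control cultures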", "conditions": "S. cerevisiae sgs1 mutant, hits give high values", "procedure,_shortened": "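A genetically defined yeast mutant is incubated with the test compound, and its growth is compared to that of the same strain given vehicle.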"}, "[13]": {"assay": "NCI Yeast Anticancer Drug Screen. Data for the mlh1 rad18 strain (AID 175)", "conditions": "S. cerevisiae mlh1 rad18 strain growth inhibition, hits give high values", "procedure,_shortened": "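Steps: expose repair-defective yeast to compound; measure growth; express inhibition against vehicle-treated controls.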"}, "[14]": {"assay": "NCI Yeast Anticancer Drug Screen. Data for the rad18 strain (AID 177)", "conditions": "S. cerevisiae rad18 mutant growth inhibition, hits give high values", "procedure,_shortened": "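Measured value is growth inhibition of a yeast strain bearing a DNA repair alteration, referenced to vehicle-treated cells.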"}, "[15]": {"conditions": "at 5.0 µM (retest, dose inferred, filed as 0.5)"}, "[16]": {"conditions": "at 50.0 µM (retest, dose inferred, filed as 5.0)"}}, "note": "About 79,000 compounds went through this panel and 15% of them were active in at least one assay; those are over-represented in the sample as a whole. Values without a mark were called inactive. Activity calls are given as the source filed them. No stated cut-off is given here; in the data, active means growth inhibition above about 70%; inactive means the rest."}
{"smiles": "O=c1ccc(N=Nc2ccccc2)ccc1O", "values": [{"measurement": "growth inhibition", "setting": "[1]; at 1.2 µM", "result": 0, "unit": "%"}, {"measurement": "growth inhibition", "setting": "[1]; at 3.7 µM", "result": 42, "unit": "%"}, {"measurement": "growth inhibition", "setting": "[1]; at 11.0 µM", "result": "95% (active)"}, {"measurement": "growth inhibition", "setting": "[1]; at 33.0 µM", "result": "99% (active)"}, {"measurement": "growth inhibition", "setting": "[1]; at 100.0 µM", "result": "98% (active)"}, {"measurement": "growth inhibition", "setting": "[2]; at 1.2 µM", "result": 16, "unit": "%"}, {"measurement": "growth inhibition", "setting": "[2]; at 3.7 µM", "result": 56, "unit": "%"}, {"measurement": "growth inhibition", "setting": "[2]; at 11.0 µM", "result": "97% (active)"}, {"measurement": "growth inhibition", "setting": "[2]; at 33.0 µM", "result": "99% (active)"}, {"measurement": "growth inhibition", "setting": "[2]; at 100.0 µM", "result": "97% (active)"}, {"measurement": "growth inhibition", "setting": "[3]; at 1.2 µM", "result": -8, "unit": "%"}, {"measurement": "growth inhibition", "setting": "[3]; at 3.7 µM", "result": 11, "unit": "%"}, {"measurement": "growth inhibition", "setting": "[3]; at 11.0 µM", "result": "88% (active)"}, {"measurement": "growth inhibition", "setting": "[3]; at 33.0 µM", "result": "98% (active)"}, {"measurement": "growth inhibition", "setting": "[3]; at 100.0 µM", "result": "97% (active)"}, {"measurement": "growth inhibition", "setting": "[4]; at 1.2 µM", "result": 18, "unit": "%"}, {"measurement": "growth inhibition", "setting": "[4]; at 3.7 µM", "result": "87% (active)"}, {"measurement": "growth inhibition", "setting": "[4]; [15]", "result": 34, "unit": "%"}, {"measurement": "growth inhibition", "setting": "[4]; at 11.0 µM", "result": "97% (active)"}, {"measurement": "growth inhibition", "setting": "[4]; at 33.0 µM", "result": "99% (active)"}, {"measurement": "growth inhibition", "setting": "[4]; [16]", "result": "99% (active)"}, {"measurement": "growth inhibition", "setting": "[4]; at 50.0 µM", "result": "98.7% (active)"}, {"measurement": "growth inhibition", "setting": "[4]; at 100.0 µM", "result": "98% (active)"}, {"measurement": "growth inhibition", "setting": "[5]; at 1.2 µM", "result": -1, "unit": "%"}, {"measurement": "growth inhibition", "setting": "[5]; at 3.7 µM", "result": 37, "unit": "%"}, {"measurement": "growth inhibition", "setting": "[5]; [15]", "result": 28, "unit": "%"}, {"measurement": "growth inhibition", "setting": "[5]; at 11.0 µM", "result": "93% (active)"}, {"measurement": "growth inhibition", "setting": "[5]; at 33.0 µM", "result": "99% (active)"}, {"measurement": "growth inhibition", "setting": "[5]; [16]", "result": "99% (active)"}, {"measurement": "growth inhibition", "setting": "[5]; at 50.0 µM", "result": "98.7% (active)"}, {"measurement": "growth inhibition", "setting": "[5]; at 100.0 µM", "result": "98% (active)"}, {"measurement": "growth inhibition", "setting": "[6]; at 1.2 µM", "result": 1, "unit": "%"}, {"measurement": "growth inhibition", "setting": "[6]; at 3.7 µM", "result": "91% (active)"}, {"measurement": "growth inhibition", "setting": "[6]; at 11.0 µM", "result": "98% (active)"}, {"measurement": "growth inhibition", "setting": "[6]; at 33.0 µM", "result": "99% (active)"}, {"measurement": "growth inhibition", "setting": "[6]; at 100.0 µM", "result": "99% (active)"}, {"measurement": "growth inhibition", "setting": "[7]; [15]", "result": 44, "unit": "%"}, {"measurement": "growth inhibition", "setting": "[7]; [16]", "result": "99% (active)"}, {"measurement": "growth inhibition", "setting": "[7]; at 50.0 µM", "result": "98.7% (active)"}, {"measurement": "growth inhibition", "setting": "[8]; at 1.2 µM", "result": -6, "unit": "%"}, {"measurement": "growth inhibition", "setting": "[8]; at 3.7 µM", "result": 33, "unit": "%"}, {"measurement": "growth inhibition", "setting": "[8]; at 11.0 µM", "result": "93% (active)"}, {"measurement": "growth inhibition", "setting": "[8]; at 33.0 µM", "result": "98% (active)"}, {"measurement": "growth inhibition", "setting": "[8]; at 100.0 µM", "result": "97% (active)"}, {"measurement": "growth inhibition", "setting": "[9]; at 1.2 µM", "result": 10, "unit": "%"}, {"measurement": "growth inhibition", "setting": "[9]; at 3.7 µM", "result": "77% (active)"}, {"measurement": "growth inhibition", "setting": "[9]; [15]", "result": 22, "unit": "%"}, {"measurement": "growth inhibition", "setting": "[9]; at 11.0 µM", "result": "97% (active)"}, {"measurement": "growth inhibition", "setting": "[9]; at 33.0 µM", "result": "99% (active)"}, {"measurement": "growth inhibition", "setting": "[9]; [16]", "result": "99% (active)"}, {"measurement": "growth inhibition", "setting": "[9]; at 50.0 µM", "result": "97.8% (active)"}, {"measurement": "growth inhibition", "setting": "[9]; at 100.0 µM", "result": "99% (active)"}, {"measurement": "growth inhibition", "setting": "[10]; at 1.2 µM", "result": 31, "unit": "%"}, {"measurement": "growth inhibition", "setting": "[10]; at 3.7 µM", "result": "87% (active)"}, {"measurement": "growth inhibition", "setting": "[10]; at 11.0 µM", "result": "99% (active)"}, {"measurement": "growth inhibition", "setting": "[10]; at 33.0 µM", "result": "99% (active)"}, {"measurement": "growth inhibition", "setting": "[10]; at 100.0 µM", "result": "98% (active)"}, {"measurement": "growth inhibition", "setting": "[11]; at 1.2 µM", "result": 10, "unit": "%"}, {"measurement": "growth inhibition", "setting": "[11]; at 3.7 µM", "result": "90% (active)"}, {"measurement": "growth inhibition", "setting": "[11]; at 11.0 µM", "result": "98% (active)"}, {"measurement": "growth inhibition", "setting": "[11]; at 33.0 µM", "result": "99% (active)"}, {"measurement": "growth inhibition", "setting": "[11]; at 100.0 µM", "result": "99% (active)"}, {"measurement": "growth inhibition", "setting": "[12]; at 1.2 µM", "result": 4, "unit": "%"}, {"measurement": "growth inhibition", "setting": "[12]; at 3.7 µM", "result": 62, "unit": "%"}, {"measurement": "growth inhibition", "setting": "[12]; at 11.0 µM", "result": "97% (active)"}, {"measurement": "growth inhibition", "setting": "[12]; at 33.0 µM", "result": "99% (active)"}, {"measurement": "growth inhibition", "setting": "[12]; at 100.0 µM", "result": "98% (active)"}, {"measurement": "growth inhibition", "setting": "[13]; [15]", "result": 59, "unit": "%"}, {"measurement": "growth inhibition", "setting": "[13]; [16]", "result": "99% (active)"}, {"measurement": "growth inhibition", "setting": "[13]; at 50.0 µM", "result": "98.8% (active)"}, {"measurement": "growth inhibition", "setting": "[14]; at 1.2 µM", "result": 9, "unit": "%"}, {"measurement": "growth inhibition", "setting": "[14]; at 3.7 µM", "result": 64, "unit": "%"}, {"measurement": "growth inhibition", "setting": "[14]; at 11.0 µM", "result": "97% (active)"}, {"measurement": "growth inhibition", "setting": "[14]; at 33.0 µM", "result": "99% (active)"}, {"measurement": "growth inhibition", "setting": "[14]; at 100.0 µM", "result": "98% (active)"}]}
